# Compound activity from PubChem BioAssay.
# CRFBP-R2 block – CRF-BP/CRF-R2 complex antagonism. HEK293 CRF-R2/CRF-BP, CRF-induced calcium fluorescence. inhibition, % at 11.8 µM. hit rate 0.59% among 350,000;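 active = inhibition of the ligand-induced calcium signal above about 50% at the single tested concentration, limit read from the data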
# CendR NRP1 mod – NRP-1/CendR interaction modulation | FAM-RPARPAR peptide binding to NRP-1, fluorescence polarization | inhibition, % at 25 µM | hit rate 0.85% among 360,000 | AID 602438;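 active = inhibition or corrected inhibition above about 18%, plus a signal ratio from 0.5 to 1.5, limit read from the data, passing the limit was not always enough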
# Target sequence (O14786 whole entry, looked up): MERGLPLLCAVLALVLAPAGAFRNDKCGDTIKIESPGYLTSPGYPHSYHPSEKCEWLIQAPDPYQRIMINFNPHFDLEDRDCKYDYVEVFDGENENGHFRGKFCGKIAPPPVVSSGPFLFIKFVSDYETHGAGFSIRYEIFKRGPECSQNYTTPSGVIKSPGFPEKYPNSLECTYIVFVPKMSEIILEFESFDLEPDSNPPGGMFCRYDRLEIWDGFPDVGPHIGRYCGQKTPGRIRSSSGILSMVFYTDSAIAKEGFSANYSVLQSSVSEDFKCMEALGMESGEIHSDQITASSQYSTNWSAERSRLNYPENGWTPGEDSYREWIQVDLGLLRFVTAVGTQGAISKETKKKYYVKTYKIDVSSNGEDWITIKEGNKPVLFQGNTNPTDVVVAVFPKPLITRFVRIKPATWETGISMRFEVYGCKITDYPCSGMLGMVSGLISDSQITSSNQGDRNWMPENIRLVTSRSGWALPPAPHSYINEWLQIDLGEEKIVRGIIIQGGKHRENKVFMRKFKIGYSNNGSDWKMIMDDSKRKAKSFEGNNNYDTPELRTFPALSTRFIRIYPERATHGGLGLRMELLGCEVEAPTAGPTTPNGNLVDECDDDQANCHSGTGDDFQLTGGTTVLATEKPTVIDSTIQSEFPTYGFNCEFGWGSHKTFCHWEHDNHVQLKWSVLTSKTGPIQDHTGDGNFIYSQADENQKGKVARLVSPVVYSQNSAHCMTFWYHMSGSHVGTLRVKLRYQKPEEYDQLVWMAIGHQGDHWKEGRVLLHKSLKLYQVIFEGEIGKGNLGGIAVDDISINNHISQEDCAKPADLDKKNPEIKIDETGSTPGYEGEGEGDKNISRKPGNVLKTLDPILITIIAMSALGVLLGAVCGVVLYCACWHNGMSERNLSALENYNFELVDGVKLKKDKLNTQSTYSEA
# Myeloid diff 2 – compounds promoting myeloid differentiation; ER-HoxA9 myeloid progenitors, lysozyme-GFP differentiation, flow cytometry; calls only at 10 µM; hit rate 1% among 360,000;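 active = normalized GFP-positive differentiation at or above the plate's own cutoff, the solvent-only control mean plus 3 SD; inconclusive = no clear call, values can overlap the other calls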;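 also: cells exposed to compound for four days before flow analysis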
# NadD block – blocks S. aureus nicotinate mononucleotide adenylyltransferase; purified NadD enzyme, colorimetric absorbance read-out; inhibition, % at 20 µM; hit rate 0.78% among 360,000; in the data active = inhibition above about 26%
# FAS-TE inh – blocks the thioesterase domain of human fatty acid synthase; hit rate 0.67% among 360,000; AID 602261; inhibition, % at 15 µM; P49327; recombinant FAS-TE, OMFH fluorogenic substrate, fluorescence endpoint;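 active = compounds whose normalised, plate-corrected inhibition of enzyme fluorescence in the single-dose primary screen is 50% or more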
# A number is an active result; i = inactive; ? = inconclusive; nt = not tested or not shown; + = active, no number. A selection: hits, their analogues and other compounds. The true share with any hit is near 3.6%.
SMILES,CRFBP-R2 block,CendR NRP1 mod,Myeloid diff 2,NadD block,FAS-TE inh
CCn1c(CCNC(=O)c2ccccc2Cl)n[nH]c1=S,82,i,i,i,i
Cc1ccc(N2C(=O)NC(NS(=O)(=O)c3ccccc3)(C(F)(F)F)C2=O)cc1 (stereo not drawn),i,26,i,i,i
COc1ccc(CN2CCN(C(=O)c3cccs3)CC2)c(OC)c1OC,58,i,i,i,i
CC(=O)NCc1ccc(S(=O)(=O)N2CCCN(C)CC2)cc1,i,i,i,i,i
CC(C)CN(CC(C)C)C(=S)NC1CCCCC1,55,i,i,i,i
CC(=O)N1c2ccccc2Nc2ccccc21,i,i,i,i,i
O=c1[nH]c2cc3c(cc2cc1CN(Cc1cccnc1)C(=S)NCc1ccco1)OCCO3,i,i,i,i,i
COc1ccc(C(C)(O)c2nc(-c3csc4ccccc34)cs2)cc1 (stereo not drawn),nt,i,i,i,i
Cc1ccc(CNC(=O)C2CC=CCC2C(=O)O)cc1 (stereo not drawn),i,i,i,i,i
Cc1ccccc1NC(=O)c1ccc([N+](=O)[O-])o1,i,i,i,i,i
O=c1c2[nH]c3ccc(F)cc3c2ncn1CCCN1CCOCC1,i,47,i,i,i
Cn1nc(-c2ccc(Cl)cc2)c2cc(C(=O)N3CCN(c4ccccn4)CC3)sc21,i,i,+,i,i
CC(C(=O)c1ccc(Br)cc1)[n+]1cccc2ccccc21 (stereo not drawn),i,i,+,i,i
C(=Cc1nc2ccccc2o1)c1ccc2c(c1)OCO2,i,26.4,i,i,i
NC(=S)N/N=C/c1cc([N+](=O)[O-])ccc1OCCOc1ccccc1,i,25.4,i,i,i
O=C(N/N=C/c1cn(-c2ccccc2)nc1-c1cc2ccccc2o1)c1ccncc1,i,i,+,i,i
N#C/C(C(=O)NCc1ccccc1)=C1/N=C(NC(=O)c2cccs2)c2ccccc21,i,i,+,i,i
Cc1ccccc1NC(=O)Cc1nc(COC(=O)c2ccc(S(C)(=O)=O)c([N+](=O)[O-])c2)cs1,i,i,+,i,i
C/C(=N\OCC(=O)Nc1ccc(F)c(F)c1F)c1cc2ccccc2o1,54,i,i,i,i
Cc1nn(CCCC(=O)NC2CCC(C)CC2)c(=O)c2nn(-c3ccccc3)c(C)c12 (stereo not drawn),i,i,i,i,i
C[C@@H]1CN([C@H](C)CO)C(=O)c2cc(Br)cnc2O[C@@H]1CN(C)C(=O)c1ccccc1,i,i,i,i,i
CCOC(=O)c1sc(NC(=O)COC(=O)C(CCSC)NC(C)=O)nc1C (stereo not drawn),i,i,i,i,i
CCOc1cccc(-c2nn(-c3ccccc3)cc2/C=C(/C#N)C(=O)NCCCn2ccnc2)c1,i,i,i,i,i
COc1cc2ccnc(C=NO)c2cc1OC,i,i,i,i,i
O=C(c1ccc(F)cc1Cl)N(Cc1ccco1)C1CCS(=O)(=O)C1 (stereo not drawn),74.6,i,i,i,i
SMILES,CRFBP-R2 block,CendR NRP1 mod,Myeloid diff 2,NadD block,FAS-TE inh
Cc1cc(C(=O)COC(=O)c2cc(O)c3ccccc3c2O)c(C)n1CC1CCCO1 (stereo not drawn),i,i,i,36,i
Cc1[nH]c2ccccc2c1/C=C/C(=O)c1ccccc1,i,i,+,i,i
Cc1c2cnn(CC(=O)NC3CCCC3)c(=O)c2c(C)n1Cc1ccccc1,111,i,i,i,i
COc1ccc(OC)c2c1sc(=NC(=O)C1COc3ccccc3O1)n2C (stereo not drawn),82,i,i,i,i
O=C(O)c1cc(O)c2c(c1)[C@H]([C@H]1c3cc(C(=O)O)cc(O)c3C(=O)c3c(O[C@@H]4O[C@H](CO)[C@@H](O)[C@H](O)[C@H]4O)cccc31)c1cccc(OC3O[C@H](CO)[C@@H](O)[C@H](O)[C@H]3O)c1C2=O (stereo partly drawn),i,i,i,68,i
CCOC(=O)c1c(C)[nH]c(C(=O)N/N=C/c2cccc(OC)c2)c1C,i,i,i,i,i
COc1cc(Cn2c3ccc(NC(=O)NCCc4ccccc4)cc3c(=O)n2C)ccc1F,nt,i,i,i,i
Cc1cccc(Oc2coc3cc(O)ccc3c2=O)c1,i,i,i,i,i
O=C(CN1C(=O)C(=O)N(C2CCCC2)C1=O)NCCc1ccc(Cl)cc1Cl,i,i,i,i,i
COc1ccccc1C(=O)NC(=S)NNC(=O)c1sc2ccccc2c1Cl,i,i,i,i,i
C[C@@H]1ON(C)[C@H]2C[C@H]3c4[nH]c5ccc(-c6ccc7c(c6)OCO7)cc5c4CCN3C(=O)[C@@H]12,i,i,i,i,i
COc1ccc(/C=N/Nc2nc(C)c([N+](=O)[O-])c(N(C)c3ccccc3)n2)cc1OC,i,28,i,i,i
COc1cccc(CN2CC(C(=O)NCc3cnn(C)c3)CCC2=O)c1 (stereo not drawn),i,i,i,i,i
COc1ccccc1OC(=O)CCc1nc2ccccc2s1,i,i,+,i,i
Cc1cccn2c(=O)c(/C=C(\C#N)C(=O)NCc3ccco3)c(N3CCCC(C)C3)nc12 (stereo not drawn),i,i,i,i,i
Cc1ccc(S(=O)(=O)N2CCN(c3cc4c(cc3[N+](=O)[O-])n(C)c(=O)n4C)CC2)cc1,i,i,i,i,i
Cc1ccc(NC(=O)C2CCN(c3ncnc4sc(C)c(C)c34)CC2)cc1S(=O)(=O)N(C)C,i,i,i,i,i
CCCCn1nc2cc(C(=O)NCc3cc(C(F)(F)F)cc(C(F)(F)F)c3)ccc2c1OC,i,26.6,i,i,i
COc1ccc(S(=O)(=O)N2CCCCCC2)cc1C(=O)N(C)Cc1ccc(F)cc1,i,i,i,i,i
N#C/C(=C(/O)COc1ccc(Cl)cc1)c1nc2ccccc2s1,72,i,i,i,i
CCOc1ccc(CN2CCNC(=O)C2CC(=O)NCCc2cnccn2)cc1 (stereo not drawn),i,i,i,i,i
COC(=O)C1=CNC=C(C(=O)OC)C1c1ccccc1Cl,i,i,i,i,i
CCN(CC(=O)NCc1cccs1)C(=O)c1ccc(S(=O)(=O)N(C)c2ccccc2)cc1,i,21,i,i,i
COc1ccc(C(=S)N2CCN(c3cccc(Cl)c3)CC2)cc1,i,i,i,i,i
O=C(c1ccccc1)c1nn(-c2ccc(Cl)cc2)cc1C(=O)c1cc2ccccc2oc1=O,101,i,i,i,i
SMILES,CRFBP-R2 block,CendR NRP1 mod,Myeloid diff 2,NadD block,FAS-TE inh
Cc1ccc(N(CC(=O)NCc2ccc(F)cc2)C(=O)c2csnn2)c(C)c1,i,i,i,i,i
Nc1ccn([C@@H]2O[C@H](CNCc3ccc(-c4cc(C(F)(F)F)ccc4Cl)o3)[C@@H](O)[C@H]2O)c(=O)n1,i,i,i,i,i
Cc1ccccc1NC1=NC(=S)N(c2ccccc2)C12CCCCC2,61,i,i,i,i
O=C(Nc1cc(C(=O)N2CCCC2)ccc1N1CCCC1)c1ccccc1F,i,i,i,i,i
COc1ccc(-c2cc(=O)oc3c(C)c(OC(C)C(=O)Nc4ccc(CN5CCOCC5)cc4)ccc23)cc1 (stereo not drawn),i,i,+,i,i
COc1ccc(CC(=O)NC(C)c2nnc(SCCOc3ccc(OC)cc3)n2C)cc1 (stereo not drawn),i,i,+,i,i
N#CC1C(=O)NC(=O)C(C#N)C12CCCc1sccc12 (stereo not drawn),i,i,i,i,i
COc1ccc2[nH]c(C)c(CCN(Cc3cccs3)C(=S)Nc3ccc(F)cc3)c2c1,i,i,+,i,i
O=C(NCc1ccccc1)C(c1ccco1)N(C(=O)c1csnn1)c1ccccc1 (stereo not drawn),i,i,i,i,i
COc1ccccc1C(CNC(=O)c1cccc(NS(=O)(=O)c2ccc(C)c(F)c2)c1)N1CCCC1 (stereo not drawn),i,i,i,i,i
